Experimental data taken from PubChem BioAssay (NCI).
About 79,000 compounds went through this panel and 15% of them were active in at least one assay; those are over-represented in the sample as a whole. Activity calls are given as the source filed them. Rule as the data show it: active = growth inhibition above about 70%; inactive = the rest.

Columns and labels:
[1] = NCI Yeast Anticancer Drug Screen. Data for the wt1 strain (AID 149);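 also: 0% = growth of vehicle-treated wt1 cultures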; conditions: S. cerevisiae wt1 strain (SPY 50644) growth inhibition, stronger effect = higher value
In short: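 Compounds are added to wt1 yeast cultures. Growth is then measured. Inhibition is expressed relative to vehicle-treated controls.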

[2] = NCI Yeast Anticancer Drug Screen. Data for the rad50EPP+ strain (AID 151);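 also: 0% = growth of vehicle-treated control cultures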; conditions: S. cerevisiae rad50 mutant strain, stronger effect = higher value
In short: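 One strain with a rad50 alteration (rad50EPP+) was compound-treated, its growth then compared to that of vehicle controls.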

[3] = NCI Yeast Anticancer Drug Screen. Data for the mgt1 strain (AID 153); conditions: S. cerevisiae mgt1 mutant growth inhibition, stronger effect = higher value
In short: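 After exposure of the mgt1 yeast mutant to compound, growth was measured and reported as inhibition compared with vehicle controls.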

[4] = NCI Yeast Anticancer Drug Screen. Data for the rad50 strain (AID 155);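 also: 0% = growth of vehicle-only cultures of the same strain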; conditions: S. cerevisiae rad50 strain growth inhibition, stronger effect = higher value
In short: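 Inhibition values express reduced yeast growth in compound-treated cultures relative to vehicle-treated controls.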

[5] = NCI Yeast Anticancer Drug Screen. Data for the mec2-1 strain (AID 157); conditions: S. cerevisiae mec2-1 strain, stronger effect = higher value
In short: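 Test agents were screened against the mec2-1 yeast strain, with defined DNA repair or cell cycle alteration. Growth was scored as inhibition against vehicle-only controls.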

[6] = NCI Yeast Anticancer Drug Screen. Data for the rad14 strain (AID 159);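 also: 0% = growth of vehicle-treated control cultures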; conditions: S. cerevisiae rad14 strain growth inhibition, stronger effect = higher value
In short: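 A mutant yeast strain defective in DNA damage repair is treated with compound; inhibition of its growth is scored against untreated, vehicle-exposed cultures.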

[7] = NCI Yeast Anticancer Drug Screen. Data for the sgs1 mgt1 strain (AID 161);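 also: 0% = growth of cultures given vehicle only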; conditions: S. cerevisiae sgs1 mgt1 strain, stronger effect = higher value
In short: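 Genetically altered yeast, compound exposure, growth inhibition relative to vehicle.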

[8] = NCI Yeast Anticancer Drug Screen. Data for the CLN2oe strain (AID 163);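 also: 0% = growth of vehicle-only control cultures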; conditions: S. cerevisiae CLN2oe strain, stronger effect = higher value
In short: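 Here, growth inhibition in a cell-cycle-altered yeast strain after compound exposure was quantified against vehicle control growth.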

[9] = NCI Yeast Anticancer Drug Screen. Data for the cln2 rad14 strain (AID 165);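 also: 0% = growth equal to vehicle treated cultures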; conditions: S. cerevisiae cln2 rad14 strain, stronger effect = higher value
In short: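 Growth of compound-exposed yeast (cln2 rad14 genotype) measured and expressed as inhibition relative to vehicle.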

[10] = NCI Yeast Anticancer Drug Screen. Data for the bub3 strain (AID 167); conditions: S. cerevisiae bub3 mutant strain, stronger effect = higher value
In short: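 Steps: expose the mutant yeast strain to compound; grow alongside vehicle-treated cultures; measure growth; express inhibition against the vehicle cultures.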

[11] = NCI Yeast Anticancer Drug Screen. Data for the wt2 strain (AID 169);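 also: 0% = growth of vehicle-treated yeast cultures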; conditions: S. cerevisiae wt2 strain growth inhibition, stronger effect = higher value
In short: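 Genetically defined yeast strains from a DNA-repair/cell-cycle panel were used. Compound-exposed yeast growth was measured, and the inhibition was calculated relative to vehicle treatment.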

[12] = NCI Yeast Anticancer Drug Screen. Data for the mlh1 strain (AID 171);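 also: 0% = growth of vehicle-treated control cultures of the same strain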; conditions: S. cerevisiae mlh1 strain growth inhibition, stronger effect = higher value
In short: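 Here the genetically defined yeast mutant is grown with each compound, and the extent to which its growth falls below that of vehicle-exposed cells is reported.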

[13] = NCI Yeast Anticancer Drug Screen. Data for the sgs1 strain (AID 173);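 also: 0% = growth of vehicle-only control cultures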; conditions: S. cerevisiae sgs1 mutant, stronger effect = higher value
In short: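 Relative growth inhibition, referenced to vehicle, was determined in a yeast strain with a defined alteration affecting DNA damage repair or cell cycle control after compound exposure.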

[14] = NCI Yeast Anticancer Drug Screen. Data for the mlh1 rad18 strain (AID 175); conditions: S. cerevisiae mlh1 rad18 strain growth inhibition, stronger effect = higher value
In short: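 In this whole-cell yeast screen, a strain with altered DNA damage repair is challenged with compound, and its growth is measured against matched vehicle-treated controls.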

[15] = NCI Yeast Anticancer Drug Screen. Data for the rad18 strain (AID 177); conditions: S. cerevisiae rad18 mutant growth inhibition, stronger effect = higher value
In short: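 Screen uses a yeast strain with a defined lesion in DNA damage repair; compound effect is read as loss of growth compared to untreated vehicle cultures.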

[16] = at 5.0 µM (retest, dose inferred, filed as 0.5)
[17] = at 50.0 µM (retest, dose inferred, filed as 5.0)

Measured: growth inhibition

O=C1c2ccccc2CCC1(Br)Br
inactive: [1]; at 1.2 µM 1% | [1]; at 3.7 µM 11% | [1]; at 11.0 µM 36% | [2]; at 1.2 µM 55% | [3]; at 1.2 µM 2% | [3]; at 3.7 µM 11% | [3]; at 11.0 µM 53% | [4]; at 1.2 µM 11% | [4]; at 3.7 µM 22% | [4]; [16] 50% | [4]; at 11.0 µM 69% | [5]; at 1.2 µM 9% | [5]; at 3.7 µM 21% | [5]; [16] 21% | [6]; at 1.2 µM 7% | [6]; at 3.7 µM 14% | [6]; at 11.0 µM 51% | [7]; [16] 63% | [8]; at 1.2 µM 9% | [8]; at 3.7 µM 13% | [9]; [16] 18% | [10]; at 1.2 µM 1% | [10]; at 3.7 µM 15% | [10]; [16] 61% | [11]; at 1.2 µM 5% | [11]; at 3.7 µM 13% | [11]; at 11.0 µM 62% | [12]; at 1.2 µM 7% | [12]; at 3.7 µM 13% | [13]; at 1.2 µM 13% | [13]; at 3.7 µM 23% | [15]; at 1.2 µM 13% | [15]; at 3.7 µM 23%
active: [1]; at 33.0 µM 99% | [1]; at 100.0 µM 99% | [2]; at 3.7 µM 82% | [2]; at 11.0 µM 97% | [2]; at 33.0 µM 99% | [2]; at 100.0 µM 99% | [3]; at 33.0 µM 99% | [3]; at 100.0 µM 99% | [4]; at 33.0 µM 99% | [4]; [17] 99% | [4]; at 50.0 µM 99.2% | [4]; at 100.0 µM 99% | [5]; at 11.0 µM 76% | [5]; at 33.0 µM 99% | [5]; [17] 100% | [5]; at 50.0 µM 99.3% | [5]; at 100.0 µM 99% | [6]; at 33.0 µM 99% | [6]; at 100.0 µM 99% | [7]; [17] 99% | [7]; at 50.0 µM 99.2% | [8]; at 11.0 µM 93% | [8]; at 33.0 µM 99% | [8]; at 100.0 µM 99% | [9]; [17] 100% | [9]; at 50.0 µM 99.4% | [10]; at 11.0 µM 74% | [10]; at 33.0 µM 99% | [10]; [17] 99% | [10]; at 50.0 µM 99.2% | [10]; at 100.0 µM 99% | [11]; at 33.0 µM 99% | [11]; at 100.0 µM 99% | [12]; at 11.0 µM 72% | [12]; at 33.0 µM 99% | [12]; at 100.0 µM 99% | [13]; at 11.0 µM 76% | [13]; at 33.0 µM 99% | [13]; at 100.0 µM 99% | [14]; [16] 85% | [14]; [17] 99% | [14]; at 50.0 µM 99.3% | [15]; at 11.0 µM 75% | [15]; at 33.0 µM 99% | [15]; at 100.0 µM 99%

O=C(/C=C\c1ccc([N+](=O)[O-])o1)Nc1ccc(Cl)cc1
active: [1]; at 11.0 µM 97% | [1]; at 33.0 µM 98% | [1]; at 100.0 µM 98% | [2]; at 11.0 µM 83% | [2]; at 33.0 µM 91% | [2]; at 100.0 µM 84% | [4]; at 3.7 µM 82% | [4]; at 11.0 µM 97% | [4]; at 33.0 µM 97% | [4]; at 50.0 µM 90.1% | [4]; at 100.0 µM 96% | [5]; at 33.0 µM 91% | [5]; at 100.0 µM 95% | [6]; at 3.7 µM 70% | [6]; at 11.0 µM 91% | [6]; at 33.0 µM 94% | [6]; at 100.0 µM 96% | [7]; [17] 84% | [7]; at 50.0 µM 90% | [8]; at 11.0 µM 73% | [8]; at 33.0 µM 76% | [10]; at 11.0 µM 82% | [10]; at 33.0 µM 78% | [10]; at 100.0 µM 96% | [11]; at 3.7 µM 87% | [11]; at 11.0 µM 99% | [11]; at 33.0 µM 99% | [11]; at 100.0 µM 98% | [13]; at 1.2 µM 81% | [13]; at 3.7 µM 94% | [13]; at 11.0 µM 98% | [13]; at 33.0 µM 98% | [13]; at 100.0 µM 95% | [14]; [16] 88% | [14]; [17] 86% | [14]; at 50.0 µM 92.8% | [15]; at 1.2 µM 95% | [15]; at 3.7 µM 97% | [15]; at 11.0 µM 97% | [15]; at 33.0 µM 97% | [15]; at 100.0 µM 93%
inactive: [1]; at 1.2 µM 6% | [1]; at 3.7 µM 50% | [2]; at 1.2 µM 52% | [2]; at 3.7 µM 69% | [4]; at 1.2 µM 38% | [4]; [16] 24% | [4]; [17] 54% | [5]; at 1.2 µM 4% | [5]; at 3.7 µM 19% | [5]; [16] 23% | [5]; at 11.0 µM 63% | [5]; [17] 55% | [5]; at 50.0 µM 27.5% | [6]; at 1.2 µM 21% | [7]; [16] 63% | [8]; at 1.2 µM -4% | [8]; at 3.7 µM 30% | [8]; at 100.0 µM 61% | [9]; [16] 14% | [9]; [17] 31% | [9]; at 50.0 µM 35.1% | [10]; at 1.2 µM 0% | [10]; at 3.7 µM 24% | [10]; [16] 6% | [10]; [17] 42% | [10]; at 50.0 µM 10.4% | [11]; at 1.2 µM 28%
